PI5P4K alpha inh = blocks human PI5P4K alpha kinase activity | P48426 | PI5P4Kalpha enzyme, ADP-Glo luminescence, 60 min; active compounds read low | max response, % | 330,000 tested, 1.2% active | AID 652105; active means max response of -50% or lower; inconclusive means between -30% and -50%; inactive means -30% or higher; further: value at the top dose of about 77 µM; on the % scale 0 is the no-effect control and ±100 the full control effect
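Quantitative HTS of the MLSMR library against PI5P4Kalpha with substrate. ATP added last at 5 microM final; room temperature, 60 minutes. Remaining ATP depleted, ADP converted and read as luminescence.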
PLK1 PBD inh = blocks phosphopeptide binding to human PLK1 polo-box domain; Plk1 PBD binding of FITC phosphopeptide, fluorescence polarization; 360,000 tested, 2.8% active; AID 720504; P53350; Potency, µM, for the others: max response, negative = inhibition, usual class: inhibitors; further: potency means the concentration at half of the fitted maximal effect; series mostly up to about 57 µM; on the % scale 0 is the no-effect control and ±100 the full control effect; nearly all actives have a fitted effect of over 65% in size
G9a block = G9a (human) methyltransferase inhibition; Potency, µM (highest dose often 102 µM), inactives show at the top dose activity, negative = inhibition, hits mostly inhibitors; Q96KQ7; AID 504332; 350,000 tested, 8.8% active; G9a H3K9 monomethylation, AlphaScreen, 2 h; further: potency means the concentration at half of the fitted maximal effect; on the % scale 0 is the no-effect control and ±100 the full control effect; nearly all actives have a fitted effect of over 75% in size
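AlphaScreen read-out: biotin-H3K9 peptide (500 nM) methylation by 20 nM enzyme with 20 uM SAM, 2 h at room temperature after 15 min compound preincubation; anti-monomethyl H3K9 antibody plus donor/acceptor beads, 10 min dark.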
JMJD2A Tudor inh = JMJD2A Tudor domain (human) inhibition; 390,000 tested, 4.4% active; AID 504339; AlphaScreen JMJD2A-Tudor / H3K4me3 peptide binding; Potency, µM (series often up to 114 µM), for the others: at the highest dose activity change, negative = inhibition, most hits filed as inhibitors; further: potency means the concentration at half of the fitted maximal effect; on the % scale 0 is the no-effect control and ±100 the full control effect; nearly all actives have a fitted effect of over 50% in size
HP1b chromo inh = blocks HP1-beta chromodomain binding to methylated histone tails; AID 540317; 390,000 tested, 0.56% active; P83916; Potency, µM (doses to about 114 µM), for inactives: top-dose activity change, negative = inhibition, hits mostly inhibitors; AlphaScreen HP1-beta / biotin-H3K9me3 peptide binding; further: potency means the concentration at half of the fitted maximal effect; nearly all actives have a fitted effect of over 70% in size
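Compound inhibition of the preformed complex between 50 nM HP1-beta and 50 nM biotinylated H3K9me3 peptide was read by AlphaScreen. Buffer was PBS pH 7.4 with 0.01% Tween-20. Incubations ran 30 min at room temperature, with 10 ug/mL donor/acceptor beads.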
BAZ2B inh = blocks human BAZ2B. AlphaScreen BAZ2B-H3K14Ac peptide displacement. Potency, µM (top dose mostly 114 µM), for inactives: at the top dose activity change, negative = inhibition, hits mostly inhibitors. AID 504333. Q9UIF8. 360,000 tested, 4.4% active; further: potency means the concentration at half of the fitted maximal effect; on the % scale 0 is the no-effect control and ±100 the full control effect; nearly all actives have a fitted effect of over 60% in size
Target sequence (Q9UIF8 whole entry, looked up): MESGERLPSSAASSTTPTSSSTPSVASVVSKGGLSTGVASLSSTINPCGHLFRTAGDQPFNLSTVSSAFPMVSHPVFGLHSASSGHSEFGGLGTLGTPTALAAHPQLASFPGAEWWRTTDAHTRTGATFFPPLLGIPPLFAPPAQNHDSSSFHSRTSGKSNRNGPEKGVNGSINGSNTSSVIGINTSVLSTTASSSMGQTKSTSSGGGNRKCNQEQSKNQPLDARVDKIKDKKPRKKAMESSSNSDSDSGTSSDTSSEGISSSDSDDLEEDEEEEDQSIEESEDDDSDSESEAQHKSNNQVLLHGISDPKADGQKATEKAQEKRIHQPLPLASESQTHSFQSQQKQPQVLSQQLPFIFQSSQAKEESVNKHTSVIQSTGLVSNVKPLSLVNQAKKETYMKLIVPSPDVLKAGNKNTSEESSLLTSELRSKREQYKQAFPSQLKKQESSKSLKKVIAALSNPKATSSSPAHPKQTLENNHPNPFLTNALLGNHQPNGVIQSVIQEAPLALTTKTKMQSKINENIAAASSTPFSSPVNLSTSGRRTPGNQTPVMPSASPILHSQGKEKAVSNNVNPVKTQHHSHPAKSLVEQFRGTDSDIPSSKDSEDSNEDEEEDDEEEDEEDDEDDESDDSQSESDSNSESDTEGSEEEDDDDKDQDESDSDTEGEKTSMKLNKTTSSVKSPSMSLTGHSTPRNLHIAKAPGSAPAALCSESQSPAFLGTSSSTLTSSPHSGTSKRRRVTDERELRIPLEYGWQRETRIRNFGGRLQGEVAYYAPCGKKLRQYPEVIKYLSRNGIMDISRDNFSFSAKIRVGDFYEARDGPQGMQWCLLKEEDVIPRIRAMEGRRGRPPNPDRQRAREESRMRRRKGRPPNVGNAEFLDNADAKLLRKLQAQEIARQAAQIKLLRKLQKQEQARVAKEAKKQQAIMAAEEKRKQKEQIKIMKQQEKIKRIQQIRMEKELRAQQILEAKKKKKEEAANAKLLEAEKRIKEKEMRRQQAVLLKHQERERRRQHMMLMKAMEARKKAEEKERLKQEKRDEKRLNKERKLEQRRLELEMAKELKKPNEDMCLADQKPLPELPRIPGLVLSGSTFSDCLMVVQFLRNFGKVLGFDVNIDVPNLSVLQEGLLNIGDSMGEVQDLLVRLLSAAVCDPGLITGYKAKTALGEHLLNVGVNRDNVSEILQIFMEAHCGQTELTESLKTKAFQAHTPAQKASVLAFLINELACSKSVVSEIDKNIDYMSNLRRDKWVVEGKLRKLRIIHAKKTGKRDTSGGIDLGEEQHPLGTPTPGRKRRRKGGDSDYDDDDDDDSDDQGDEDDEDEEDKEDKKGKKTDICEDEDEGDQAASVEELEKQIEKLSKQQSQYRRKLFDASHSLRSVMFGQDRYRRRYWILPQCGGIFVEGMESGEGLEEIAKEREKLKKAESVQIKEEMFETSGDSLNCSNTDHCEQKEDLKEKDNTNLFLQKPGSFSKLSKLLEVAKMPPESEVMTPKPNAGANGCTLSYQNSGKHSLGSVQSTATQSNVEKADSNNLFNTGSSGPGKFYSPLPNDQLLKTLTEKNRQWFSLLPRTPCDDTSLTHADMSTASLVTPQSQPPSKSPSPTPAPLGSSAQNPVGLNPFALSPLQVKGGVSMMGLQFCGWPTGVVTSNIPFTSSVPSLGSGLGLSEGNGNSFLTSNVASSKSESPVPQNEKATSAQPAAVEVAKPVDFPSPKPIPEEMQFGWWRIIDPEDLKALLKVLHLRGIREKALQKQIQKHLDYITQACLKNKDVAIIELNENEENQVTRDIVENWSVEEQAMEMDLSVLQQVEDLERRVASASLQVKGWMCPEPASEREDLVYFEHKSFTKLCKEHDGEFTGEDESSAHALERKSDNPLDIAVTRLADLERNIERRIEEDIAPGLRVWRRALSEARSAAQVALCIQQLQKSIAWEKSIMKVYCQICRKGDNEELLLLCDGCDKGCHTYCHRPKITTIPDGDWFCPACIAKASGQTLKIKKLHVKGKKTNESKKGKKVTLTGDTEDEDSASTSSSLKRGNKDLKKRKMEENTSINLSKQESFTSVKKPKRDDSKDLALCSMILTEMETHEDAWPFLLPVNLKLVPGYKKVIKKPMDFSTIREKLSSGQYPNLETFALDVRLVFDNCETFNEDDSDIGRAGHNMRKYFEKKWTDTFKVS
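BAZ2B 50 nM plus b-H3(5-23)K14Ac 50 nM, PBS pH 7.4/0.01% Tween-20, 30 min RT; compound added (max 110 uM), 30 min RT; streptavidin donor/Ni-chelate acceptor beads 10 ug/mL final, 20 min dark; AlphaScreen read.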
* hit, by the source's call; [ ] = dose if it differs, or a comment. Hits are enriched below; roughly 12% of the tested compounds scored in any of these assays. Unless noted, the call rests on the fitted dose curve; in most records, active means well fitted curve in the direction sought with a large enough effect; inconclusive means small, poorly fitted or top-dose-only effect, or another doubt; inactive means no such curve, though single readings can be large; an effect the other way counts as inactive or inconclusive.

Cc1ccc(C(=O)N/N=C/c2ccc(-c3ccccc3[N+](=O)[O-])o2)cn1 was read as PI5P4K alpha inh -14, PLK1 PBD inh -27%, G9a block -26%[59 µM], JMJD2A Tudor inh -15%, HP1b chromo inh 2% and BAZ2B inh -2%.
For Cc1ccccc1Cn1c2ccccc2c2cnn(CC(=O)NCCc3ccccc3)c(=O)c21 the results were G9a block -5%[59 µM], JMJD2A Tudor inh -7%, HP1b chromo inh 12% and BAZ2B inh -2%.
`Cc1ccc(-n2cc(C(=O)O)c(=O)cc2C)c(C)c1` gave PI5P4K alpha inh 2, PLK1 PBD inh 2%, G9a block 50µM*, JMJD2A Tudor inh -12%, HP1b chromo inh 11% and BAZ2B inh inconclusive.
Screening COc1cn(-c2ccccc2)nc1C(=O)Nc1ccccc1 returned PI5P4K alpha inh -5, PLK1 PBD inh -2%, G9a block 50µM*, JMJD2A Tudor inh -9%, HP1b chromo inh 2% and BAZ2B inh -5%.
For O=c1cc(-c2ccccc2)[nH]n1-c1ccccc1 the results were PI5P4K alpha inh 0, PLK1 PBD inh 6%, JMJD2A Tudor inh inconclusive and HP1b chromo inh -6%.
For O=S(=O)(Nc1ccncc1Cl)c1ccc2ccccc2c1 the results were PI5P4K alpha inh 2, PLK1 PBD inh -15%, G9a block 45µM*, JMJD2A Tudor inh 1%, HP1b chromo inh 50% and BAZ2B inh -14%.
Screening O=C(Nc1ccc(N2CCCC2)c(Cl)c1)c1ccccc1F returned PI5P4K alpha inh 0 and PLK1 PBD inh -2%.
For CS(=O)(=O)c1ncc(Cl)c(C(=O)N2CCN(c3cccc(Cl)c3)CC2)n1 the results were G9a block 13µM*, JMJD2A Tudor inh -17%, HP1b chromo inh 32% and BAZ2B inh inconclusive.
COc1ccccc1OCC(=O)Nc1ccncc1 was read as PI5P4K alpha inh -2, PLK1 PBD inh 0%, G9a block 16%, JMJD2A Tudor inh -4%, HP1b chromo inh 43% and BAZ2B inh -3%.
Screening CCCOC(=O)c1c(NC(=O)CCC(=O)O)sc2c1CCCCC2 returned PI5P4K alpha inh 0, PLK1 PBD inh -14%, G9a block 50µM*, JMJD2A Tudor inh -4%, HP1b chromo inh 3% and BAZ2B inh -27%.
For N#C/C(C(=O)N1CCOCC1)=c1/s/c(=C\c2ccccn2)c(=O)n1-c1ccccc1 the results were PI5P4K alpha inh 1, PLK1 PBD inh -11%, G9a block 14%[59 µM], JMJD2A Tudor inh -18%, HP1b chromo inh 23% and BAZ2B inh 2%.
CNC(=O)NC(=O)CSc1nc(-c2cccs2)c(C#N)c(=O)[nH]1 was read as PI5P4K alpha inh -7, PLK1 PBD inh -8%, G9a block 6%, JMJD2A Tudor inh -15%, HP1b chromo inh -2% and BAZ2B inh -6%.
For COc1ccc(NC(=O)c2c(NCc3cccs3)sc3c2CCCCC3)c(OC)c1 the results were G9a block 8.9µM*, JMJD2A Tudor inh 45µM*, HP1b chromo inh inconclusive and BAZ2B inh inconclusive.
For OCC[C@@H]1C[C@@H](O)[C@H](O)[C@]2(CCc3ccccc3CO2)O1 the results were PI5P4K alpha inh -2, PLK1 PBD inh inconclusive, G9a block 21%, JMJD2A Tudor inh -30%, HP1b chromo inh 1% and BAZ2B inh 7%.
`Cc1ccccc1-n1ncc2c1CC(C)(C)CC2NC(=O)c1cn[nH]c1C` (centres undefined) gave PI5P4K alpha inh 2, PLK1 PBD inh 30µM*, G9a block -4%, JMJD2A Tudor inh inconclusive, HP1b chromo inh 14% and BAZ2B inh -9%.
For Cc1nnc(NCCc2ccccc2)[nH]c1=O the results were PLK1 PBD inh -11%, G9a block 30%, JMJD2A Tudor inh -13%, HP1b chromo inh 9% and BAZ2B inh 2%.
Screening CCOC(=O)c1c(NC(=O)CC)sc(C(C)=O)c1C returned PI5P4K alpha inh -7, PLK1 PBD inh 11µM*, G9a block 25µM*, JMJD2A Tudor inh 17%, HP1b chromo inh -16% and BAZ2B inh inconclusive.
Screening CC(C)(C)S(=O)N1Cc2cc(CO)cc(CCO)c2[C@H]1CCO (some centres undefined) returned PI5P4K alpha inh -6, PLK1 PBD inh -5%, JMJD2A Tudor inh -1% and HP1b chromo inh 46%.
For CCCCCc1ccc(C)cc1O the results were G9a block -12%[12.7 µM].
For C=CCN(CC=C)S(=O)(=O)c1ncn[nH]1 the results were PI5P4K alpha inh 0, PLK1 PBD inh -18%, G9a block inconclusive, JMJD2A Tudor inh -34%, HP1b chromo inh 15% and BAZ2B inh 79µM*.
For Cc1cccc(N2CCN(c3ccc(N4C(=O)CCCC4=O)cc3[N+](=O)[O-])CC2C)c1 (centres undefined) the results were PI5P4K alpha inh -3, PLK1 PBD inh -8%, G9a block inconclusive, JMJD2A Tudor inh inconclusive, HP1b chromo inh inconclusive and BAZ2B inh 28µM*.
`COc1ccc(NC(=S)NCCc2c[nH]c3ccc(OC)cc23)c(OC)c1` gave PLK1 PBD inh -21%, JMJD2A Tudor inh inconclusive, HP1b chromo inh -36% and BAZ2B inh 45µM*.
`CCOc1ccc(S(=O)(=O)Nc2ccn(C)n2)cc1` gave PI5P4K alpha inh -2, PLK1 PBD inh -6%, G9a block 2%[12.7 µM], JMJD2A Tudor inh -10%, HP1b chromo inh 27% and BAZ2B inh 9%.
`O=C1NN(c2ccccc2)C(=O)/C1=C\c1ccccc1OCC(=O)N1CCOCC1` gave PLK1 PBD inh 21µM*, G9a block 45µM*, JMJD2A Tudor inh -2%, HP1b chromo inh 26% and BAZ2B inh -31%.
O=C(Nc1ccc2c(c1)OCO2)c1ccc(CO)cc1 was read as PI5P4K alpha inh -14, PLK1 PBD inh -4%, G9a block 6%[12.7 µM], JMJD2A Tudor inh -15%, HP1b chromo inh 30% and BAZ2B inh 15%.
Screening COc1ccc([N+](=O)[O-])cc1NC(=O)CSCc1cc(C)cc(C)c1 returned PI5P4K alpha inh 9, PLK1 PBD inh 30µM*, G9a block -14%, JMJD2A Tudor inh inconclusive, HP1b chromo inh -24% and BAZ2B inh -33%.
`CCc1ccc(NC2=CC(=O)C(=O)c3ccccc32)cc1` gave PI5P4K alpha inh -10, PLK1 PBD inh -11%, G9a block 4%[0.501 µM], JMJD2A Tudor inh 45µM*, HP1b chromo inh inconclusive and BAZ2B inh 50µM*.
